Measured values taken from PubChem BioAssay AID2284182 (EPA ToxCast).
Records with an inconclusive call do not appear. The source made the active and inactive calls. Rule for the calls: active = hit-call score of the fitted dose curve at least 0.9, where 1 is the maximum; inconclusive = response in the unintended direction; inactive = score below 0.9.

Target: human Serotonin Receptor 5-HT7 Agonism, HTR7 (gene 3363) (UniProt P34969)
Experiment: ERF_FR_GPCR_hHTR7: Eurofins (ERF) G Protein-Coupled Receptor (GPCR) Radioligand Binding LeadHunter Assay for human Serotonin Receptor 5-HT7 Agonism
Protocol: ERF_FR_GPCR_hHTR7 is a biochemical, single-readout assay that uses extracted gene-proteins in a cell-free assay. Measurements were taken 2 hour after chemical dosing in a 96-well plate. See 5-HT7 Human Serotonin GPCR Binding (Agonist Radioligand) Assay, Cerep.ERF_FR_GPCR_hHTR7 is an assay component calculated from the ERF_FR_GPCR_hHTR7 assay. It is designed to measure radioligand binding using a type of binding reporter as detected by scintillation counting with radiometry technology.Data from the assay component ERF_FR_GPCR_hHTR7 was analyzed at the assay endpoint, ERF_FR_GPCR_hHTR7, in the positive analysis fitting direction relative to DMSO as the negative control and baseline of activity. Using a type of binding reporter, gain-of-signal activity can be used to understand changes in binding as they relate to gene HTR7. To generalize the intended target to other relatable targets, this assay endpoint is annotated to the gpcr intended target family, where the subfamily is serotonin.
Human cells are incubated for 120 minutes at room tempreture with [3H]LSD ligand (2.3 nM) and serotonin as control inhibitor. Test Sample Requirements: Minimum for 1) Screen: 60 ul of 10 mM stock -OR- 1 mg (pre-weighed) for 10 uM final testing. 2) Dose Response: 90 ul of 10 mM stock -OR- 1 mg (pre-weighed) for a top concentration at 10 uM.

Chain of human Serotonin Receptor 5-HT7 Agonism, HTR7 (gene 3363) (P34969 whole entry, looked up): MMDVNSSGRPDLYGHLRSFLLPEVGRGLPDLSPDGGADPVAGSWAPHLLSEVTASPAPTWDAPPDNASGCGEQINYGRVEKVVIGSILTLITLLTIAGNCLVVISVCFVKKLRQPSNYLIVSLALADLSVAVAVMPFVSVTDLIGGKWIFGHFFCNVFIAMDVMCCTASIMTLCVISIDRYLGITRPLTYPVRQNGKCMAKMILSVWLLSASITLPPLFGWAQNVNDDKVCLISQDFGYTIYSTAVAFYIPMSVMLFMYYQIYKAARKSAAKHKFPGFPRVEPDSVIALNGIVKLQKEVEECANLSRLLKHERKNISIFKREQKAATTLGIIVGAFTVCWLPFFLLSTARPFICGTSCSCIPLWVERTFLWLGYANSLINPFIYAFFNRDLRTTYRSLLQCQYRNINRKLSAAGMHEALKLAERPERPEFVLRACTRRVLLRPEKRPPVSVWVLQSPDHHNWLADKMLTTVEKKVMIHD

| Structure (SMILES) | AC50 |
| --- | --- |
| O=C(/C=C/c1ccc(O)cc1)CC(=O)/C=C/c1ccc(O)cc1 | 1750 nM (active) |
